HTT prom inh: Primary qHTS for Identification of Small Molecule Inhibitors of Huntingtin Promoter Activity; HEK293 HTT promoter firefly luciferase reporter, 24 h; Potency, µM (highest dose often 57.5 µM), without a hit: top-dose activity change, negative = inhibition, most hits filed as inhibitors; 48,000 tested, 0.93% active; AID 1508623, 2021; further: potency means the concentration at half of the fitted maximal effect; nearly all actives have a fitted effect of over 50% in size
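HEK293 luciferase promoter-reporter cells (2,500/well) plated 24 h, then compounds added at up to 57.5 uM final for 24 h at 37 °C. Firefly luminescence by Dual-Glo, normalized to vehicle (0%) and zero RLU (-100%).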
NTMT1 inh: Primary qHTS for Inhibitors of N-terminal methyltransferase 1 (NTMT1): MTaseGlo Assay. Potency, µM (doses to about 114 µM), for inactives: at the highest dose activity change, negative = inhibition, usual class: inhibitors. N-terminal Xaa-Pro-Lys N-methyltransferase 1 (Homo sapiens), Q9BV86. NTMT1 MTase-Glo SAH luminescence, purified enzyme. 59,000 tested, 2.5% active;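 further: potency means the concentration at half of the fitted maximal effect; plate controls were DMSO vehicle for no effect and no enzyme for full effect; nearly all actives have a fitted effect of over 65% in size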
HTT-AS act: Primary qHTS for Identification of Small Molecule Activators of Huntingtin-Antisense Promoter Activity; 48,000 tested, 0.24% active; Potency, µM (top dose mostly 57.5 µM), for inactives: at the top dose activity change, positive = activation, hits mostly activators; AID 1508624, 2021; HEK293 HTT-AS promoter firefly luciferase reporter, 24 h; response scale: percent change from vehicle, -100% = no light; further: potency means the concentration at half of the fitted maximal effect; nearly all actives have a fitted effect of over 55% in size
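HEK293 Fluc reporter, 2,500 cells/well, 24 h pre-culture; cpds up to 57.5 uM final, 24 h 37 degrees C; Dual-Glo, 10 min RT; normalized vehicle = 0%, zero RLU = -100%.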
OvCa metastasis: Primary qHTS assay for Inhibitors of ovarian cancer metastasis using an organotypic tumor microenvironment (TME) model | SKOV3ip1-GFP adhesion/invasion on 3D omental model, fluorescence | Potency, µM (titrated, usually from 45.8 µM), for inactives: at the highest dose activity change, negative = inhibition, most hits filed as inhibitors | 46,000 tested, 0.1% active;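 further: potency means the concentration at half of the fitted maximal effect; plate controls were DMSO wells for no effect and tomatine positive control wells for full effect; nearly all actives have a fitted effect of over 65% in size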
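Primary human omental fibroblast/mesothelial 3D culture pre-formed 48 h. SKOV3ip1-GFP cells added with compounds (0.36-46 umol/L), incubated 2 h RT/16 h 37 C, fixed; GFP cells quantified at 488/509 nm.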
GPR32 ag: qHTS for Agonists of Human Resolvin D1 Receptor DRV1; 48,000 tested, 2.5% active; activation, % at 76.9 µM; CHO-K1 GPR32 beta-arrestin PathHunter luminescence, 90 min; zero percent set by DMSO-only wells;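 active means activation of at least 60% and not above a set upper limit, about 1 call in 100 departs from these limits; inconclusive means activation of 40% to 60%, or above that upper limit; inactive means activation under 40%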; further: 0% is about no effect
Target sequence (O75388 whole entry, looked up): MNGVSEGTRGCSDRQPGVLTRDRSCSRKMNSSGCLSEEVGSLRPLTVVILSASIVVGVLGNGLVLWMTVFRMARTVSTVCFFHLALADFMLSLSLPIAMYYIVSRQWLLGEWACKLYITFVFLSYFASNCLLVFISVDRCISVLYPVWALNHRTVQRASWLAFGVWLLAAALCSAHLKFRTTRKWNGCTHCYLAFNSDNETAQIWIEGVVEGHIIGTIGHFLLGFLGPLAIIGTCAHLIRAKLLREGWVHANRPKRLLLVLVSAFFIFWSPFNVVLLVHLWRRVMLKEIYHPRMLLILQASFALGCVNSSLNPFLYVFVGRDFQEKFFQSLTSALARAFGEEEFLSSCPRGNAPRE
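Readings come from a cell-based beta-arrestin complementation format: CHO-K1 GPR32 stable cells (2,500/well) treated 90 min with compounds, then beta-Gal substrate added for 1 h before chemiluminescence imaging.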
Starred values were filed as active, the others as inactive; i = inactive; ? = inconclusive; nt = no result given; ! = not active in a repeat; [ ] = another dose, or the depositor's remark. Most compounds without a hit are left out; they make up all but 4.5% or so of the library. Unless noted, the call rests on the fitted dose curve; in most records, active means well fitted curve in the direction sought with a large enough effect; inconclusive means small, poorly fitted or top-dose-only effect, or another doubt; inactive means no such curve, though single readings can be large; an effect the other way counts as inactive or inconclusive.

SMILES | HTT prom inh | NTMT1 inh | HTT-AS act | OvCa metastasis | GPR32 ag
O=C(Cc1c(C(=O)O)[nH]c2ccccc12)Nc1cccc(C(F)(F)F)c1 | -18% | -8% | -1% | i | 44
Cc1ccccc1Nc1c(-c2c[nH]c3ccccc23)nc2cccc(C)n12 | 22% | 3% | ? | -7% | 63*
COc1ccc(OCC(=O)Nc2cc(-c3nc4ccccc4o3)ccc2Cl)cc1 | 49% | 1% | 10µM* | -2% | 2
Cc1cccc(C(=O)Nc2ccc3oc(-c4ccncc4)nc3c2)c1 | ? | ? | -19% | -10% | 72*
COc1cc(OC)c(NC(=O)Nc2cccc(OCc3cc(=O)n4ccccc4n3)c2)cc1Cl | 14% | 79µM* | 16% | 12% | -9
CCN(CC)c1cc(C)c2cc(NC(=O)c3cccc(OC)c3OC)ccc2n1 | -7% | -15% | -6% | 2% | 95*
COc1cc(NC(=O)CSc2nc(-c3ccc(C)cc3)nc3c2Cc2ccccc2O3)cc(OC)c1 | -13% | -2% | -23% | -22% | 8
COCCCNc1nc(NCc2ccc(C)cc2)c2cnn(C)c2n1 | ? | 3% | -19% | 4% | 69*
CC1=C(C(N)=O)C(c2cccc(O)c2)n2ncnc2N1 (stereo not given) | -5% | 5% | -3% | i | 61*
CCOC(=O)c1cnc2c(ccc3ccccc32)c1Nc1ccc(Cl)cc1 | -18%[11.5 µM] | 7% | -5% | i | -4
CCCn1ccc2c(OCC(=O)Nc3ccc(F)cc3F)cccc2c1=O | -25% | -2% | -21% | 6% | ?
Cc1ccc2onc(CNC(=O)N3CCN(c4cccc(C(F)(F)F)c4)CC3)c2c1 | ? | 16% | -19% | 1% | 10
CC(C)NC(=O)C1CCN(C(=O)c2cc3sccc3n2Cc2ccc(Cl)cc2)CC1 | 8.9µM* | 11% | -60% | -3% | 8
Cc1ccc(-c2ccc(CCC(=O)O)n2-c2cccc(O)c2)cc1 | 9% | 79µM* | 2% | 3% | 0
CCOC(=O)c1ccc(NS(=O)(=O)c2ccc(Br)s2)cc1 | -15% | ? | -17% | 1% | 66*
CCc1ccc(C(c2ccccc2)c2c[nH]c3ccc(C)cc23)s1 (stereo not given) | 12% | -11% | 13% | 4% | -40
Cc1ccccc1C(C(=O)NC1CCCCC1)N(C(=O)Cn1cnc2ccccc21)c1cccc(F)c1 (stereo not given) | nt | -4%[57.5 µM] | nt | nt | nt
Cc1nc(-c2ccc(S(=O)(=O)Nc3cc(Cl)ccc3C)cc2)co1 | -26% | -6% | -21% | i | 82*
Cc1ccc2scc(N3CCN(c4cccc(C(F)(F)F)c4)CC3)c(=O)c2c1 | 2% | -6% | 7% | -8% | -23
CCOC(=O)c1cc(C)n(CC2CCC(C(=O)Nc3ccc(C(=O)OC)cc3)CC2)c1C (stereo not given) | nt | nt | nt | i | -19
CC(=O)c1cccc(NS(=O)(=O)c2ccc3[nH]c4c(c3c2)CCCCCC4)c1 | ? | -6% | -31% | 3% | 100*
CCC(C)NC(=O)CSCc1nc(-c2ccc(C)cc2)oc1C (stereo not given) | ? | -3% | -19% | 0% | -3
O=C(Nc1cccc(Cl)c1Cl)c1cc2nc(-c3ccc4c(c3)OCO4)cc(C(F)(F)F)n2n1 | ? | 7% | -13%[11.5 µM] | -1% | -20
Cc1nn2c(=O)cc(COC(=O)c3cccc(NC(=O)COc4ccccc4C)c3)nc2s1 | 3.2µM* | 9% | -90% | -7% | -16
O=C(CCn1cnc2onc(-c3ccc(F)cc3)c2c1=O)Nc1cccc(C(F)(F)F)c1 | ? | -3% | -59% | 0% | ?

Source: PubChem BioAssay
